Each structure is given as a SMILES string. Inconclusive results are not listed. The source made the active and inactive calls. Calls follow the shape of the dose curve; as a rule, active = well fitted inhibition curve with a large enough effect in the repeat runs; inconclusive = weak or mixed curves; inactive = no such curve, though single readings can be large or run the other way.
% is scaled to controls: 0 for no effect and ±100 for the full control effect; potency is read from the fitted curve at half-maximal effect.

Chain of Cytochrome P450 2D6 (Homo sapiens) (P10635 whole entry, looked up): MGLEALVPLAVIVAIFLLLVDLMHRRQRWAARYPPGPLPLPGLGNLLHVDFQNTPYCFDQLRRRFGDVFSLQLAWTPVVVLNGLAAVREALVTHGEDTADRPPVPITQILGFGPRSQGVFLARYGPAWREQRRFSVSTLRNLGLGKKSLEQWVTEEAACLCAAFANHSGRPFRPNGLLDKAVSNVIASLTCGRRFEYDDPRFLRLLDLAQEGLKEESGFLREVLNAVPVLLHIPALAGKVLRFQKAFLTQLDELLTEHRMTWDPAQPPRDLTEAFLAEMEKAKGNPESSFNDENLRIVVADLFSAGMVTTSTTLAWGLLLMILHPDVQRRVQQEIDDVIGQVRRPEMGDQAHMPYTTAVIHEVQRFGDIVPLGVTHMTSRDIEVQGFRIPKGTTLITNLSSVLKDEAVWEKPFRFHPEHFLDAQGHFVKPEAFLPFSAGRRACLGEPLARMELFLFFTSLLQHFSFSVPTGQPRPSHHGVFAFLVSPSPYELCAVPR

The target in this test is Cytochrome P450 2D6 (Homo sapiens) (UniProt P10635). Description: Cytochrome P450 Family 2 Subfamily D Member 6 (CYP2D6) small molecule antagonists: luciferase reporter qHTS assay (AID 1671196). Also: nearly all actives have a fitted effect of over 50% in size. Conditions: P450-Glo CYP2D6 enzyme assay, luciferin luminescence, 1 h; series mostly up to 115 µM. The source says:
U.S. Tox21 Program National Center for Advancing Translational Sciences [NCATS] U.S. Environmental Protection Agency [EPA] National Institutes of Environmental Health Sciences [NIEHS] National Toxicology Program [NTP] U.S. Food and Drug Administration [FDA] Tox21 Assay Overview: Cytochrome P450 (CYP) enzymes are membrane-bound hemeproteins that play a key role in metabolism of drugs and xenobiotics. Evaluation of the effect of chemicals on CYP isozymes is useful to minimize the adverse drug reactions and toxicities in drug development process. Tox21 chemicals were tested for their effect on CYP enzyme activities by using P450-Glo (TM) screening systems (Promega Corporation, Madison, WI). These systems provide a luminescent method containing proluciferin substrates and are converted to luciferin products by CYP isozymes. The luciferin products formed are detected with a luciferin detection reagent, and the amount of light produced is proportional to CYP activity. P450-Glo (TM) CYP2D6 screening system (Catalog. No. V9890) was used to detect the compounds that interfere in CYP2D6 activity.
Tox21 Assay Protocol Summary: Two ul of enzyme-substrate mix was dispensed into medium binding white/solid 1536-well plates (Greiner Bio-One North America Inc., Monroe, NC) using a BioRaptr Flying Reagent Dispenser (FRD, Beckman Coulter, Brea, CA). […] The assay plates were incubated at room temperature for 10 min. Then 2 ul of NADPH regeneration solution was added to each well of the assay plates using an FRD and incubated at room temperature for 1 h. The reaction was stopped by adding 4 ul of detection reagent using an FRD and after 20 min incubation at room temperature the luminescence signal was measured using a ViewLux plate reader (Perkin Elmer, Shelton, CT). Data were expressed as relative luminescence units.
For orientation: In a reporter assay the amount or activity of a reporter protein is the signal.
On to `COc1cccc(C(=O)CCN[C@@H](C)[C@H](O)c2ccccc2)c1`, for which the Potency was 1.38 µM (active).

Consider `Clc1ccc(-c2ccc(Cl)c(Cl)c2Cl)c(Cl)c1Cl`, for which the Potency result is “inactive”.

For the molecule `Cc1cc(N=Nc2ccccc2C)ccc1N`, the Potency is 63.3 µM (active).

Consider `Brc1c(Br)c(Br)c(Oc2c(Br)c(Br)c(Br)c(Br)c2Br)c(Br)c1Br`, for which the activity change, negative = inhibition was 0.431% [at 23.6 µM] (inactive).

Turning to `CCCCOP(=O)(CCCC)OCCCC`, the Potency result was “inactive”.

As to `ClC1=C(Cl)[C@]2(Cl)[C@@H]3[C@@H](Cl)[C@@H](Cl)C[C@@H]3[C@@]1(Cl)C2(Cl)Cl`, the Potency result was “inactive”.

For `CCOc1cc(C(C)(C)C)ccc1C1COC(c2c(F)cccc2F)=N1` (stereo not given), the Potency is 5.43 µM (active).

Take `CC(C)CC(C)Nc1ccc(Nc2ccccc2)cc1` (stereo not given): the Potency is 2.78 µM (active).

For the molecule `COc1ccc([N+](=O)[O-])cc1O`, the Potency result was “inactive”.

In the case of `CC(=O)/C=C/c1ccc2c(c1)OCO2`, the Potency is 25.3 µM (active).

Turning to `CN(CCCC(=O)c1cccnc1)N=O`, the Potency entry is “inactive”.

In the case of `Clc1ccc(Oc2ccccc2)cc1`, the Potency entry is “inactive”.

For the molecule `[Hg+2].[I-].[I-]`, the Potency was 2 µM (active).

As to `CC(=O)O[C@H]1CC[C@@]2(C)C(=CC[C@@H]3[C@@H]2CC[C@]2(C)C(=O)CC[C@@H]32)C1`, the Potency entry is “inactive”.

In the case of `ClC(Cl)=C(c1ccc(Cl)cc1)c1ccc(Cl)cc1`, the Potency result was “inactive”.

On to `CCCCCCCCCCCCCN1CC(C)OC(C)C1` (stereo not given), for which the Potency is 22.4 µM (active).

In the case of `CCC(C)(C)C(=O)OC1=C(c2ccc(Cl)cc2Cl)C(=O)OC12CCCCC2`, the Potency entry was “inactive”.

On to `O=[N+]([O-])c1cc(Cl)ccc1Cl`, for which the Potency entry was “inactive”.

`CC[C@H](C)[C@H]1O[C@]2(C=C[C@@H]1C)C[C@@H]1C[C@@H](C/C=C(\C)[C@@H](O[C@H]3C[C@H](OC)[C@@H](O[C@H]4C[C@H](OC)[C@@H](O)[C@H](C)O4)[C@H](C)O3)[C@@H](C)/C=C/C=C3\CO[C@@H]4[C@H](O)C(C)=C[C@@H](C(=O)O1)[C@]34O)O2`: the Potency is 33.3 µM (active).

Consider `CCCOCC(=Nc1ccc(Cl)cc1C(F)(F)F)n1ccnc1`, for which the Potency is 35.6 µM (active).

Take `CC1(C)C(/C=C(\Cl)C(F)(F)F)C1C(=O)OC(C#N)c1cccc(Oc2ccccc2)c1` (stereo not given): the Potency result was “inactive”.

Take `COP(=O)(OC)SCn1c(=O)oc2cc(Cl)cnc21`: the Potency was 39.9 µM (active).

For `CC(=O)OC1(c2ccccc2)CCN(CCc2ccccc2)CC1`, the Potency is 0.727 µM (active).

For `[Cl][Sn]([c]1ccccc1)([c]1ccccc1)[c]1ccccc1`, the Potency was 0.952 µM (active).

Consider `CN(C)c1ccc(N=Nc2ccccc2)cc1`, for which the Potency was 40 µM (active).

In the case of `CCCCCCCCCCCCCCC(Br)C(=O)O` (stereo not given), the Potency entry is “inactive”.

For the molecule `COc1cc(C=O)cc2c1[C@H](COC(N)=O)[C@]1(OC(C)=O)ON2C[C@H]2[C@@H]1N2C(C)=O`, the Potency entry is “inactive”.

Regarding `CCOP(=S)(OCC)SCS(=O)(=O)CC`, the Potency is 39.9 µM (active).

Consider `C[C@]12CC[C@H](O)C[C@H]1CC[C@@H]1[C@@H]2C[C@@H](O)[C@]2(C)[C@@H](C3=CC(=O)OC3)CC[C@]12O`, for which the Potency result is “inactive”.

For `Cn1[nH]nnc1=S`, the Potency result is “inactive”.

In the case of `CCC[CH2][Sn]([CH2]CCC)([CH2]CCC)[O]C(=O)c1ccccc1`, the Potency is 1.12 µM (active).

Regarding `CCN`, the Potency entry was “inactive”.

Consider `C=CC(=O)OCC(COC(=O)C=C)(COC(=O)C=C)COC(=O)C=C`, for which the Potency is 28.3 µM (active).

Turning to `CC(O)C#N` (stereo not given), the Potency result was “inactive”.

As to `CCOC(=O)OC1=C(c2cc(C)ccc2C)C(=O)NC12CCC(OC)CC2` (stereo not given), the Potency entry is “inactive”.

`CCOP(=S)(OCC)OC(Cl)C(Cl)(Cl)Cl` (stereo not given): the Potency result is “inactive”.

For the molecule `CCCN(CCC)c1c([N+](=O)[O-])cc(S(N)(=O)=O)cc1[N+](=O)[O-]`, the Potency is 62.7 µM (active).

For `O=C(CCCN1CCC2(CC1)C(=O)NCN2c1ccccc1)c1ccc(F)cc1`, the Potency is 0.977 µM (active).

As to `Oc1cc(Cl)c(Cl)c(Cl)c1`, the Potency was 6.73 µM (active).

Turning to `O=C(CCl)Nc1ccccc1`, the Potency was 39.9 µM (active).

For the origin of these results see PubChem BioAssay (Tox21).
